Rab9 promoter act = activates the Rab9 promoter | Huh7 Rab9 promoter-luciferase reporter, luminescence, 24 h | Potency, µM (series often up to 9.22 µM), usual class: activators | 320,000 compounds, 2.8% hits | AID 485297; note: nearly all actives have a fitted effect of over 60% in size
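Huh7 reporter line, Rab9 promoter upstream of luciferase. Compound exposure 24 h at 37 °C in reduced-serum medium with 10% FBS. Read-out: luminescence.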
FLuc counter = inhibits or activates purified firefly luciferase, miR-21 counter-screen | P08659 | purified FLuc, Km substrates, luminescence inhibition | Potency, µM (series often up to 57.5 µM), hits mostly inhibitors | 360,000 compounds, 6.9% hits | AID 588342; note: nearly all actives have a fitted effect of over 55% in size
Target sequence (P08659 whole entry, looked up): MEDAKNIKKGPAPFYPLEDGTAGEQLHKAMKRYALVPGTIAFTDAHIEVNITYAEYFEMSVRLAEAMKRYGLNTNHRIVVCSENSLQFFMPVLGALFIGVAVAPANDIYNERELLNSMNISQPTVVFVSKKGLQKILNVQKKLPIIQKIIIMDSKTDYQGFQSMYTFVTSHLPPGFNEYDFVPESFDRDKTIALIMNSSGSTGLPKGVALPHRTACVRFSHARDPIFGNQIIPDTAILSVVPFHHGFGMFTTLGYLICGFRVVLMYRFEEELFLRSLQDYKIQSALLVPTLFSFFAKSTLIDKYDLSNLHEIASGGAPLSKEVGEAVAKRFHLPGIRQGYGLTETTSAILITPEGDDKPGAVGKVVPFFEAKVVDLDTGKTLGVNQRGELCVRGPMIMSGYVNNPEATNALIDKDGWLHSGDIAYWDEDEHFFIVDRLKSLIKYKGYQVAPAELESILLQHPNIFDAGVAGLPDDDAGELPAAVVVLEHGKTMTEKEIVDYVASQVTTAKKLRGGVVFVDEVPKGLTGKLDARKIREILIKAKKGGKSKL
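Purified P. pyralis luciferase, 10 nM final, with Km-level 10 uM D-luciferin and 10 uM ATP in 50 mM Tris acetate pH 7.5, 10 mM Mg acetate, 0.01% Tween-20, 0.05% BSA; 6-point qHTS titration about 60 µM downward; luminescence read.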
SMN2 splice up = enhancers of SMN2 splice variant expression; HEK293 SMN2-luciferase splicing reporter, luminescence, 30-36 h; Potency, µM (titrated, usually from 46.1 µM), usual class: activators; 210,000 compounds, 2.8% hits; AID 1458; note: nearly all actives have a fitted effect of over 55% in size
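HEK293 cells carry an SMN2 […]–luciferase reporter in which exon 7 inclusion puts luciferase in frame. Cells were plated 10-12 h before compound addition, then incubated 30-36 h at 37C. ONE-Glo luminescence was read; sodium butyrate at 4.5 mM final served as control.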
ELG1 genotoxic = genotoxicity induction in ELG1-luciferase HEK293T cells | HEK293T ELG1-luciferase reporter, luminescence, 16 h | Potency, µM (series often up to 46 µM), most hits filed as activators | 330,000 compounds, 1.3% hits | AID 504466; note: nearly all actives have a fitted effect of over 60% in size
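Genotoxic stress is detected as increased luminescence from luciferase-tagged ELG1 in HEK293T cells, measured with ONE-Glo after a 16 hr treatment at 37 °C.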
NPC1 promoter act = NPC1 promoter activation | Huh7 NPC1 promoter luciferase reporter, 24 h | Potency, µM (top dose mostly 9.22 µM), most hits filed as activators | 320,000 compounds, 2.4% hits | AID 485313; note: nearly all actives have a fitted effect of over 60% in size
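In 1536-well qHTS, Huh7 cells harboring an NPC1 promoter–luciferase construct received compound for 24 h; activation was quantified by luminescence following luciferase reagent addition.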
Large screens that a line does not name were inactive. Sampled rows, rich in hits. Any-hit rate of the full collection: about 7.4%. Calls come from the whole dose curve; as a rule, active = well fitted curve in the direction sought with a large enough effect; inconclusive = small, poorly fitted or top-dose-only effect, or another doubt; inactive = no such curve, though single readings can be large; an effect the other way counts as inactive or inconclusive.

Cc1nn(C(=O)c2cccc([N+](=O)[O-])c2C)c(C)c1S(=O)(=O)N1CCOCC1	none (no result: Rab9 promoter act, SMN2 splice up, ELG1 genotoxic, NPC1 promoter act)
O=c1[nH]c(CN2CCN(S(=O)(=O)/C=C/c3ccccc3)CC2)nc2cc(Cl)ccc12	none (no result: SMN2 splice up)
COc1ccc(C2CN=NC23CCc2ccccc2C3=O)cc1 (configuration not stated)	FLuc counter 16.9µM (no result: SMN2 splice up)
O=C1OC(C(=O)Nc2cc(C(F)(F)F)ccc2Cl)Cc2ccccc21 (configuration not stated)	none (no result: Rab9 promoter act, ELG1 genotoxic, NPC1 promoter act)
CCn1c(=O)c(=O)[nH]c2c(=O)oc3ccc(S(=O)(=O)Nc4ccccc4)cc3c21	none (no result: SMN2 splice up)
Cc1cccc(-c2ocnc2C(=O)Nc2ccccc2C(=O)N2CCCC2)c1	FLuc counter inconclusive (no result: SMN2 splice up)
Cc1cc(C(=O)OCc2nc3ccccc3s2)c(C)o1	FLuc counter 19µM (no result: Rab9 promoter act, ELG1 genotoxic, NPC1 promoter act)
CCOC(=O)CC(=O)CSc1nnc2sc3ccccc3n12	FLuc counter inconclusive
COc1cc(OC)c(NC(=O)N2CCOCC2)cc1Cl	none (no result: SMN2 splice up)
Nc1ccc(-c2nc3c(ccc4ccccc43)[nH]2)cc1	Rab9 promoter act inconclusive, FLuc counter 2.39µM, ELG1 genotoxic inconclusive, NPC1 promoter act inconclusive (no result: SMN2 splice up)
O=C(Nc1cccnc1Cl)c1cc(-c2ccco2)on1	Rab9 promoter act inconclusive, FLuc counter 5.4µM, ELG1 genotoxic 16µM
Cc1nc2nc(-c3ccc(Cl)cc3)[nH]n2c(=O)c1C	Rab9 promoter act 2.2µM, FLuc counter 6µM, SMN2 splice up inconclusive, ELG1 genotoxic inconclusive, NPC1 promoter act 2.5µM
Cn1c(SCC(=O)c2ccccc2)nnc1-c1cnccn1	Rab9 promoter act 3.2µM, FLuc counter inconclusive, ELG1 genotoxic inconclusive, NPC1 promoter act inconclusive
O=C(O)c1cccc(NC(=S)NC(=O)c2cccc(OCc3ccccc3)c2)c1	Rab9 promoter act inconclusive, FLuc counter 19µM (no result: SMN2 splice up)
O=C(O)COCc1nc2ccccc2s1	none (no result: SMN2 splice up)
COC(=O)c1c(-c2cccs2)csc1NC(=O)COc1ccccc1	FLuc counter 6.7µM (no result: Rab9 promoter act, SMN2 splice up, ELG1 genotoxic, NPC1 promoter act)
COCCn1c(C)cc(C(=O)CN2C(=O)NC3(CCCCCC3)C2=O)c1C	Rab9 promoter act 2µM, FLuc counter 10.7µM, ELG1 genotoxic inconclusive, NPC1 promoter act 2.51µM (no result: SMN2 splice up)
CCOC(=O)c1ccc(NC(=O)N2CCCCC2)cc1	Rab9 promoter act 3.16µM, FLuc counter 13.5µM, SMN2 splice up inconclusive, ELG1 genotoxic 10.3µM, NPC1 promoter act 2.51µM
CCc1nc2cc3sc(CC)nc3cc2s1	Rab9 promoter act 2µM, FLuc counter 8.5µM, ELG1 genotoxic 9.2µM, NPC1 promoter act 3.5µM (no result: SMN2 splice up)
O=C(O)c1ccc(/C=C(\c2nc3ccccc3[nH]2)c2nc3ccccc3s2)cc1	FLuc counter 15.1µM (no result: SMN2 splice up)
COc1cccc(-c2nc(-c3ccncc3)no2)c1	Rab9 promoter act 1.4µM, FLuc counter 5.4µM, ELG1 genotoxic inconclusive, NPC1 promoter act 2.8µM (no result: SMN2 splice up)
Cc1ccc(C(=O)N/N=C/c2ccc(OC(=O)c3ccccc3Cl)cc2)cn1	none (no result: SMN2 splice up)
CC(C)CCn1c(=O)c2cccnc2n(CC(=O)Nc2ccccc2F)c1=O	none (no result: Rab9 promoter act, ELG1 genotoxic, NPC1 promoter act)
CC[C@]12c3[nH]c4ccccc4c3CCN1C(=O)C(CC(=O)NCCCOC)C[C@@H]2C(=O)N1CCN(C(=O)c2ccco2)CC1 (some centres not stated)	none (no result: Rab9 promoter act, FLuc counter, SMN2 splice up, NPC1 promoter act)
CCC(=O)Nc1cccc(-c2nnc(SCC(=O)c3ccccc3)n2C)c1	Rab9 promoter act 1.8µM, FLuc counter 6µM, ELG1 genotoxic inconclusive, NPC1 promoter act inconclusive
O=C(NC1CCCCC1)c1ccc(Cn2c(SCc3cccc(F)c3)nc3cccnc32)cc1	none (no result: Rab9 promoter act, SMN2 splice up, ELG1 genotoxic, NPC1 promoter act)
Cc1ccccc1NC(=O)Cn1c(=O)n(CCCCCC(=O)NCc2ccc3c(c2)OCO3)c(=O)c2sccc21	none (no result: Rab9 promoter act, ELG1 genotoxic, NPC1 promoter act)
Cc1c(CC(=O)NCCCCCC(=O)O)c(=O)oc2c(C)c3oc4c(c3cc12)CCCC4	FLuc counter inconclusive (no result: SMN2 splice up)
CCc1nnc(NC(=O)CSc2n[nH]c(-c3ccccc3O)n2)s1	FLuc counter 17µM (no result: SMN2 splice up)
CCOC(=O)Cc1csc(NC(=O)CCCc2ccccc2)n1	none (no result: SMN2 splice up)
COC(=O)c1c(-c2cccs2)csc1NC(=O)COc1ccc(C)cc1	none (no result: Rab9 promoter act, SMN2 splice up, ELG1 genotoxic, NPC1 promoter act)
CN=c1scc(-c2ccccc2F)n1/N=C/c1ccc[nH]1	FLuc counter 0.0269µM
COc1ccc2c(n1)Sc1nc3ccccc3nc1N2	Rab9 promoter act 2.2µM, FLuc counter 2.1µM, ELG1 genotoxic 8.2µM, NPC1 promoter act inconclusive (no result: SMN2 splice up)
COc1ccc(C(=O)/C=C2/C(=O)Nc3ccccc32)c(OC)c1	FLuc counter 8.49µM (no result: SMN2 splice up)

Source: PubChem (National Center for Advancing Translational Sciences (NCATS))
